Experimental data: PubChem BioAssay (NCI)
Compounds without any hit were thinned out: in the full panel of roughly 83,000, 20% have a hit.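 Values shown are percent growth following 48 h exposure of cells in 96-well plates to a single concentration of compound; below 10 was considered active.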 A number with no mark means an inactive call. Active and inactive are the calls of the source.

test system: UACC-62 melanoma; test: NCI-60 one-dose screen, 48 h (100 = growth as untreated, 0 = no growth, -100 = all killed); details: 10 µM unless noted
Procedure: Growth inhibition of the UACC-62 human tumor cell line is measured as a screen for anti-cancer activity. Cells are grown in 96 well plates and exposed to the test compound for 48 hours. Compounds are tested at a single concentration, which is 10^-5 M for most compounds. The reported endpoint is percent growth (GI% or GIPRCNT), where numbers from 0 - 100% represent growth inhibition, and numbers from -100% - 0 represent cell death. For example, a value of 40 represents 60% growth inhibition. A value of 0 means no net growth occurred over the course of the experiment. A value of -40 indicates 40% of cells at the beginning of the experiment died by the end of the experiment. A value of -100 means all cells are dead at the end of the experiment.
NCI-60 Human Tumor Cell Lines Screen was performed using the standard one-dose NCI protocol, which is described in more detail at https://dtp.cancer.gov/discovery_development/nci-60/default.htm.
Compounds with GIPRCNT values below 10 were considered active. Activity score was based on GIPRCNT using the following formula: […]
Score is 0 for GIPRCNT values of 100 or above, 50 for GIPRCNT values of 0, and 100 for GIPRCNT values of -100.

Row | SMILES | growth
1 | N#Cc1c2c(nc3n[nH]c(N)c13)CCCC2 | 101%
2 | CCN(CC)CC(O)CNc1c2ccc([N+](=O)[O-])cc2nc2cc(OC)c(OC)cc12 (stereo not given) | -77.6% (active)
3 | Cc1[nH]n(-c2ccccc2)c2nc3nncc3c(-c3ccc(Cl)cc3)c12 | 91.5%
4 | CC[C@H](Nc1cc(C)nc(N)n1)c1nc2cccc(NCc3ccc(C(=O)NO)cc3)c2c(=O)n1-c1ccccc1 | 9.65% (active)
5 | COc1ccc(CN(c2ccc(C)cc2)C2OC(=O)c3ccccc32)cc1OC (stereo not given) | 94.9%
6 | CN1CCCCC1CCN1c2ccccc2Sc2ccc(Br)cc21 (stereo not given) | 76.8%
7 | CC/C=C\C[C@H](F)C/C=C1/C(=O)C=C[C@@H]1C/C=C\CCCC(=O)OC | -49.4% (active)
8 | O=C1/C(=C/c2ccccc2)CN(CCC(=O)N2C/C(=C\c3ccccc3)C(=O)/C(=C/c3ccccc3)C2)C/C1=C\c1ccccc1 | 70.2%
9 | COc1cc(-c2nc3ccccc3s2)ccc1NC(=O)COc1ccc(Cl)cc1 | 36.1%
10 | CNC(=O)c1cc(Oc2ccc3nc(NC(=O)Nc4ccc(CN5CCOCC5)c(C(F)(F)F)c4)sc3c2)ccn1 | 0.564% (active)
11 | Cn1c2ccccc2c2c3[nH]c(=O)[nH]c(=O)c3c3c4ccccc4n(C)c3c21 | 43%
12 | COc1c(Cl)cc(Cl)cc1Cl | 100%
13 | CC(C)(C)n1cc(-c2ccnc(NCCCNS(=O)(=O)c3cccc4ccccc34)c2)c(-c2cccc(O)c2)n1 | 51.2%
14 | COc1ccc(C2CC(=O)Nc3c2c(C)nn3-c2nc3ccccc3[nH]2)cc1 (stereo not given) | 104%
15 | CCN1CCN(Cc2ccc(NC(=O)Nc3nc4ccc(Oc5ccnc(C(=O)NC)c5)cc4s3)cc2C(F)(F)F)CC1 | -92.7% (active)
16 | C#Cc1nc2ccccc2c(=O)[nH]1 | -77.2% (active)
17 | C/C(=C(/c1ccc(O)cc1)c1ccc(OCCN(C)C)cc1)c1ccccc1 | 36.8%
18 | CCCNc1nc(SC)nc(-c2cccc(N)c2)c1C#N | 89.4%
19 | Oc1cccc(Nc2nccc(-c3ccc4ccccc4c3)n2)c1 | 32.9%
20 | COc1ccccc1N1CCN(CCn2c(=O)c3c(c4ccccc4n3C)n(C)c2=O)CC1 | 92.4%

Row | SMILES | growth
21 | O=C(N/N=C/c1ccc(O)cc1O)c1cccnc1 | 34.2%
22 | O=c1c2cccc3c(NC4CCCCC4)ccc(c32)c2nc3ccccc3n12 | 82.8%
23 | COc1cc(C#N)cc(OC)c1OCCN(CCOc1c(OC)cc(C#N)cc1OC)S(=O)(=O)c1ccc(C)cc1 | 96.8%
24 | O=C1Nc2c(ccc(Cl)c2Cl)/C1=C/c1cc(Br)c(O)c(Br)c1 | 26.1%
25 | COc1ccccc1/C=C(/C(=O)c1ccccc1)c1ccccc1 | 82.4%
26 | CC1CN(Cc2ccco2)C(=S)N(c2ccccc2)C1=O (stereo not given) | 93.2%
27 | O=C1C=CC(=O)c2c1nc1n2CCCC1 | 71.4%
28 | C=C1CCC2C3(C)COC(C)(C)OC3CCC2(C)C1C/C=C1/C(=O)OCC1OC(C)=O (stereo not given) | 41.9%
29 | CCCCCCCCSC1=CC(=O)C(OC)=C(OC)C1=O | 42.9%
30 | CCCCCN(CCCCC)CCC[C@@H](C)[C@H]1CC[C@H]2[C@@H]3[C@H](OCCCN)C[C@@H]4C[C@H](OCCCN)CC[C@]4(C)[C@H]3C[C@H](OCCCN)[C@]12C | 13.6%
31 | Cc1ccc(/C=C2\Oc3cc(OCC(=O)c4ccc(Cl)cc4)ccc3C2=O)cc1 | 92.7%
32 | Cc1ccc2cnc(N)c(C#Cc3cncc(C(=O)Nc4ccc(CN5CCN(C)CC5)c(C(F)(F)F)c4)c3)c2c1 | -85.5% (active)
33 | CCN(CC)CCCC(C)Nc1ccnc2c(OC)cccc12 (stereo not given) | 114%
34 | O=C(O)c1cccc2c1-c1ccccc1C2=O | 90.1%
35 | Clc1nc(Cl)c2c3c(sc2n1)CCCC3 | 92.9%
36 | COc1ccc(-c2nn(-c3ccccc3)cc2/C=C/C(=O)OCc2cn(-c3ccc(F)c(Cl)c3)nn2)cc1 | 80%
37 | CCOc1ccc(Nc2nc(-c3c(C)nc4ncccn34)cs2)cc1 | 10.6%
38 | O=S(=O)(Nc1ccc(Cl)cc1Cl)c1ccc(-c2cnc(C3CC3)o2)cc1 | 35.3%
39 | Brc1cccc(-c2nc(-c3ccc4c(c3)OCCO4)co2)c1 | 44.6% [25 µM]
40 | Cc1noc(C)c1-c1cc(O)cc(C(O)c2ccccc2)c1 (stereo not given) | 31.6%
